# Measured values taken from PubChem BioAssay.
# Calls of active or inactive are those of the source.
# Assay: basal MM1S mitochondrial membrane potential changes, profiling panel, cell-based, JC-1 fluorescence, 24 h, 100 nL compound (AID 1170)
# Details: higher = more signal
# Also: test concentration not given here.
row,SMILES,z-score
1,CC1CC/C=C\[C@H]2OC34C=CCN(Cc5ccccc5)C(=O)[C@H]3N(CCCO)C(=O)[C@@H]4C2C(=O)O1 (stereo partly specified),1.68
2,C=CC(=C)[C@H]1Oc2ccccc2S(=O)(=O)N2CCC[C@@H]12,0.941
3,COCCOC(=O)N1C(=O)[C@@]2(c3cc(C#CC4(O)CCCCCC4)ccc31)[C@H](c1ccc(OCCO)cc1)N1[C@H](c3ccccc3)[C@H](c3ccccc3)OC(=O)[C@H]1[C@@H]2C(=O)N1CCN(c2ncccn2)CC1,-1.19
4,COc1ccc(CCNC(=O)[C@@]2(C)c3ccccc3C(=O)N(C(C)C)[C@H]2c2ccc(CO)cc2)cc1,-0.03
5,CC1(C)C2C=C(C(O)C3C=CC4C(=O)NC(=O)C4N3Nc3ccc(Cl)cc3Cl)C[C@@H]1C2 (stereo partly specified),-1.04
6,O=C1N(Cc2ccccc2)c2ccccc2[C@@H]2OC(c3ccc(OCCCO)cc3)=N[C@]12CCS(=O)(=O)c1ccccc1,-0.605
7,COc1cc(COC(C)=O)ccc1OC(C)=O,0.528
8,O=C(OCc1ccccc1)C1=CCC2c3[nH]c4ccccc4c3C(=O)C1N2S(=O)(=O)c1ccccc1[N+](=O)[O-] (stereo unspecified),-3.28
9,O=C(NC1CC1)[C@@H]1c2ccccc2C(=O)N(Cc2ccccc2Cl)[C@H]1c1ccc(CO)cc1,1.41
10,C[N+](C)(C)CCCCNC(=O)[C@H]1C[C@H]2C(=O)N3CCC[C@H]3C(=O)N2[C@H]1c1cccc(OCCO)c1,-0.193

# Assay: A549 lung cancer cell viability effects, profiling panel, resazurin fluorescence, 24 h, PK04 Diversity Set (AID 1171)
# Details: higher = more signal, called active from +8 up or from −8 down
row,SMILES,z-score
1,CO[C@H]1O[C@H](CO)[C@@H](OC(=O)Nc2ccc(C(F)(F)F)cc2)[C@H](OC(=O)Nc2ccc3c(c2)OCO3)[C@@H]1OC(=O)Nc1ccc2c(c1)OCO2,-1.99 (inactive)
2,COCCOC(=O)N1C(=O)[C@@]2(c3cc(C#Cc4ccc(OC)cc4)ccc31)[C@H](c1ccc(O)cc1)N1[C@H](c3ccccc3)[C@H](c3ccccc3)OC(=O)[C@H]1[C@@H]2C(=O)N1CCc2cc(OC)c(OC)cc2C1,0.776 (inactive)
3,CCC(CC)C(O)C1C=CC2C(=O)NC(=O)C2N1Nc1ccccn1 (stereo unspecified),-0.801 (inactive)
4,CN1C(=O)C2C=CC(C(O)C3CC=CCC3)N(N(c3ccccc3)c3ccccc3)C2C1=O (stereo unspecified),-0.501 (inactive)
5,COc1cc2c(cc1OC)CN(C(=O)[C@H]1[C@@H]3C(=O)O[C@@H](c4ccccc4)[C@@H](c4ccccc4)N3[C@@H](c3ccc(O)cc3)[C@]13C(=O)Nc1ccc(C#CCCO)cc13)CC2,0.125 (inactive)
6,CCN(CC)c1ccc(N2CC=CC34O[C@@H]5C=CCCOC(=O)C5[C@H]3C(=O)N(CCCCCCO)[C@@H]4C2=O)cc1 (stereo partly specified),1.02 (inactive)
7,Cc1ccc(S[C@]2(C(=O)O)CC(=O)N(C(C)C)[C@@H]2c2ccc(CO)cc2I)cc1,0.667 (inactive)
8,C=CCNC(=O)[C@H]1[C@@H]2C(=O)O[C@@H](c3ccccc3)[C@@H](c3ccccc3)N2[C@@H](c2ccccc2OCCO)[C@]12C(=O)Nc1ccc(C#CCCO)cc12,-0.685 (inactive)
9,C=C(CC1([C@@H](NP(=O)(c2ccccc2)c2ccccc2)[C@H]2C[C@@H]2CCCC)CC1)c1ccccc1,4.95 (inactive)
10,O=C1C[C@@](C(=O)NCCN2CCOCC2)(c2ccc([N+](=O)[O-])cc2)[C@@H](c2ccc(CO)cc2)N1CC12CC3CC(CC(C3)C1)C2,-2.06 (inactive)
11,CC(C)[Si](C#Cc1ccc(Oc2ccccc2)cc1)(O[Si](C#Cc1ccc(Oc2ccccc2)cc1)(C(C)C)C(C)C)C(C)C,0.162 (inactive)
12,O=C(NCCO)C1=C[C@H](Oc2ccccc2I)[C@@H](O)[C@H](N(Cc2ccco2)C(=O)Cc2ccccc2)C1,-1.35 (inactive)
13,COc1ccc(C#Cc2ccc3c(c2)[C@]2(C(=O)N3)[C@H](C(=O)Nc3nc4ccccc4s3)[C@H]3C(=O)O[C@H](c4ccccc4)[C@H](c4ccccc4)N3[C@@H]2c2ccc(O)cc2)cc1,0.279 (inactive)
14,C=CCOC(=O)[C@H]1[C@@H]2C(=O)O[C@@H](c3ccccc3)[C@@H](c3ccccc3)N2[C@@H](c2ccc(OCCOC(=O)[C@@H]3C[C@@H]4C(=O)N[C@@H](CCCCNC(C)=O)C(=O)N4[C@@H]3c3ccc(O)cc3)cc2)[C@]12C(=O)Nc1ccccc12,-1.57 (inactive)
15,COC(=O)[C@H](Cc1ccccc1)N[C@@H](/C=C/C1CC1)[C@H](O)Cc1ccccc1,0.778 (inactive)
16,CC(C)N1C(=O)[C@@]2(Cc3ccccc31)c1ccccc1C(=O)N(Cc1ccccc1Cl)[C@H]2c1ccc(CO)cc1,0.458 (inactive)
